# Assay outcomes: PubChem BioAssay, National Center for Advancing Translational Sciences (NCATS)
# The list is not random: actives were taken first. Their share in the collection is about 2.4%.
# D2 PAM-1 – Beta-Arrestin HTS for Positive Allosteric Modulators of the Human D2 Dopamine Receptor: Potentiators | potentiation, % (test concentration not listed) | D(2) dopamine receptor (Homo sapiens), P14416 | AID 624464, 2012 | actives 0.23% (n = 360,000) | DiscoveRx D2 beta-arrestin cells, luminescence, 90 min; 100% = 57 uM dopamine signal; in the data active = potentiation above about 50%; inconclusive = mostly about 30% to 49%
# Target sequence (P14416 whole entry, looked up): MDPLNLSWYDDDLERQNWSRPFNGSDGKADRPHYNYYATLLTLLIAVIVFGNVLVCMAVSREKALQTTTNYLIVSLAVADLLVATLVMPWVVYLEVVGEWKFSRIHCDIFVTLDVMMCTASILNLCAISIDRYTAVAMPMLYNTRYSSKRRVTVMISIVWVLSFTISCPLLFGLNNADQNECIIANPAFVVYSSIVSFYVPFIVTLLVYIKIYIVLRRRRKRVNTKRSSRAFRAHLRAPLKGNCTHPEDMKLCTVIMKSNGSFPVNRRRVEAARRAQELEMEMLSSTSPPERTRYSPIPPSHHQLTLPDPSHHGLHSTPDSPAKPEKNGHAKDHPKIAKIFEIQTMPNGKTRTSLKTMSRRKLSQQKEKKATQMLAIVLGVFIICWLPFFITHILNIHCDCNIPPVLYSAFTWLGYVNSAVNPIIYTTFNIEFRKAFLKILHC
#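 PathHunter beta-arrestin assay in DiscoveRx D2 cells. Compounds were added with an EC20 of dopamine (50 nM final) for 90 min at 37 deg C. Luminescence was read 1 h after detection reagent, with 57 uM dopamine as the EC100 control.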
# D2 antagonist – HTS Assay for Allosteric Antagonists of the Human D2 Dopamine Receptor: Primary Screen for Antagonists | HEK293 TREx D2 cells, calcium flux, dopamine EC80 | AID 485344, 2010 | actives 2% (n = 340,000) | inhibition, % at 10 µM | D(2) dopamine receptor (Homo sapiens), P14416; in the data active = inhibition above about 30%; inactive = below that, where a call was filed
#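 Tetracycline-induced HEK293 T-REx cells expressing D2 force-coupled to calcium signalling were dye-loaded, exposed to compound for 180 s, then challenged with an EC80 of dopamine; calcium flux was followed kinetically for a further 180 s.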
# D2 ag-1 – Beta-Arrestin HTS for Positive Allosteric Modulators of the Human D2 Dopamine Receptor: Agonists | D(2) dopamine receptor (Homo sapiens), P14416 | DiscoveRx PathHunter D2 beta-arrestin, luminescence, 90 min; 100% = 57 uM dopamine signal | activation, % (no concentration beside the values) | actives 0.084% (n = 360,000) | AID 624465, 2012; in the data active = activation above about 40%; inconclusive = between about 15% and that limit
#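 Agonist mode: compounds alone added to overnight-plated D2 PathHunter cells for 90 min at 37 C, with 57 uM final dopamine (EC100) defining full response. Beta-arrestin recruitment detected by chemiluminescent reagent, read after 1 h at ambient temperature.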
# D2 PAM-2 – HTS Assay for Positive Allosteric Modulators of the Human D2 Dopamine Receptor: Primary Screen for Potentiators | D(2) dopamine receptor (Homo sapiens), P14416 | potentiation, % at 10 µM | AID 485347, 2010 | actives 0.34% (n = 340,000) | HEK293 T-REx D2, calcium flux, EC20 dopamine potentiation;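 active = potentiation over 3 SD above the plate norm, cut at about 30% in these data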
#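 Potentiation of an EC20 dopamine calcium response measured kinetically over 180 s, after a preceding 180 s compound-only read flagging agonists. Cells: inducible Hek293 Trex D2 line, 4000/well, cultured overnight at 30 C before dye loading.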
# D2 ag-2 – HTS Assay for Allosteric Agonists of the Human D2 Dopamine Receptor: Primary Screen for Agonists; D(2) dopamine receptor (Homo sapiens), P14416; HEK293 T-REx D2 cells, calcium flux agonist mode; activation, % at 2 µM; actives 0.53% (n = 340,000);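 active = activation over 3 SD above normal in the single-dose calcium agonist read, cut at about 30% in these data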
#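 In this primary screen, compounds producing a positive calcium signal within 180 s of addition to tetracycline-induced, force-coupled HEK293 Trex D2 cells are flagged; cells are dye-loaded with a no-wash calcium kit beforehand.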
# Hits are given with their value; 0 = inactive; ? = inconclusive; - = no result shown.
SMILES,D2 PAM-1,D2 antagonist,D2 ag-1,D2 PAM-2,D2 ag-2
Cc1cc(C)nc(SCc2ccc(C(=O)N/N=C/c3cccc(O)c3O)cc2)n1,59,0,0,0,0
CC(C)(C)C1COc2ccccc2N1C(=O)c1ccccc1Cl (stereo not given),0,0,0,0,0
N#C/C(=C\c1ccc(O)c(Br)c1)C(=O)NCc1ccccc1,0,69,0,0,0
COc1ccc(NC(=O)Cn2nc(-c3ccncc3)ccc2=O)cc1Cl,-,-,-,0,0
COc1ccc(C(=O)N2CCN(Cc3cc(OC)ccc3OC)CC2)cc1,0,0,0,0,0
CCCOC(=O)c1cc(-c2ccc(C=O)o2)ccc1Cl,0,31,0,0,0
CCCc1cc(=O)oc2c(C)c3c(cc12)CN(CCc1ccc(Cl)cc1)CO3,-,-,-,0,0
COc1ccc([N+](=O)[O-])cc1NC(=O)C(C)N1CCCC1 (stereo not given),0,31,0,0,0
O=C(c1cc(COc2ccc(F)cc2F)on1)N1CC[C@@H]2CCCC[C@H]2C1,63.6,0,0,0,0
O=C(CCS(=O)(=O)c1nc(-c2ccc3c(c2)OCO3)cc(C(F)(F)F)n1)Nc1ccc(F)c(Cl)c1,-,-,-,-,0
Cc1ccc(-c2cnc(C(O)c3ccc(Cl)cc3C)[nH]2)cc1 (stereo not given),0,-,0,-,-
Cc1ccc(NC(=O)c2nc(S(=O)(=O)Cc3ccc(F)cc3)ncc2Cl)cc1C,-,-,-,0,0
CC(=O)Nc1ccc(C2=NNC(=Nc3cccc(S(=O)(=O)N(C)C)c3)SC2)cc1,0,0,0,0,0
CC1(C2CC2)NC(=O)N(CC(=O)NCc2ccc(Cl)cc2Cl)C1=O (stereo not given),0,40,0,0,0
O=C1C(Nc2ccccc2)=C/C(=N/S(=O)(=O)c2cccs2)c2ccccc21,0,0,0,0,0
Cc1cccc(N2CCN(CCCNC(=O)C3CCCN(c4ncnc5c4nc4n5CCCCC4)C3)CC2C)c1 (stereo not given),0,56,0,0,0
COCCNC(=S)N(CCc1c(C)[nH]c2ccc(Cl)cc12)Cc1cccs1,0,0,0,0,0
Cc1ccc2nc(SCC(=O)N3c4ccccc4CC3C)c(C)cc2c1 (stereo not given),0,0,0,32,0
COCCNC(=O)/C(C#N)=C/c1cc(C(C)C)c(OC)cc1C,0,0,0,0,0
O=C(NCC(c1ccco1)S(=O)(=O)c1cccs1)c1ccc(F)c(F)c1 (stereo not given),-,-,-,0,0
Cc1cccc(C)c1NC(=O)c1ccc2c(c1)nnn2C1CCCC1,-,-,-,0,0
CCc1cccc(NC(=O)C2CCN(S(=O)(=O)c3ccc4c(c3)CC(C)N4C(C)=O)CC2)c1 (stereo not given),0,70,0,0,0
Cc1[nH]n(-c2ccccc2)c(=O)c1/C=N/N(C)c1ccccc1,73.7,0,0,0,0
Cc1cccc(C(=O)NC2CCN(CC(=O)NCc3ccccc3F)CC2)c1,0,42,0,0,0
CCOP(=O)(OCC)/C(=N/OC(=O)c1cccc([N+](=O)[O-])c1)C(N)=O,0,0,0,0,0
SMILES,D2 PAM-1,D2 antagonist,D2 ag-1,D2 PAM-2,D2 ag-2
COc1ccc2nc(Nc3sc4c(c3C(N)=O)CCCC4)sc2c1,55,0,?,0,0
CCC(C)(C)NC(=O)C(c1cccnc1)N(C(=O)c1csnn1)c1ccccc1 (stereo not given),0,0,0,40,0
NNc1nc(-c2ccccc2Cl)nc2sc3c(c12)CCCC3,53,0,?,0,0
O=C(CSc1nc2nccnc2c(=O)n1CCc1c[nH]c2ccccc12)Nc1ccc(F)cc1,-,-,-,0,0
COc1cccc(CNC(=O)CCC2CCCN(C/C=C/c3ccccc3OC)C2)c1 (stereo not given),0,32,0,0,0
CCCCSCCCNC(=O)CN1C(=O)c2cccnc2Oc2ccc(Cl)cc21,-,-,-,0,0
CNC(=O)N(O)C1N(/N=C/c2ccc(C)cc2)C(=S)SC1(C)C (stereo not given),0,0,0,0,0
CC(C)c1ccccc1NC(=O)Cn1cnc2c1c(=O)n(C)c(=O)n2C,-,-,-,0,0
Cc1cc(C)c2c(n1)nn1c(NCCCN(C)C)cc(C)nc21,0,0,0,34,0
Cc1cn([C@H]2C[C@H](O)[C@@H](CNCc3cc(Br)ccc3OCc3ccccc3)O2)c(=O)[nH]c1=O,0,-,0,-,-
O=C(O)c1cnn(-c2nc(-c3cccc([N+](=O)[O-])c3)cs2)c1C(F)(F)F,0,31,0,0,0
CCCCNC(=S)NCc1ccc2[nH]c(C)cc2c1,0,30,0,0,0
CN(C)/C=C1\C(=O)Nc2ccccc21,0,0,0,0,0
Cc1ccc(C)c(OCC(O)CN2CCN(CCN3C(=O)c4cccc5cccc(c45)C3=O)CC2)c1 (stereo not given),0,0,0,0,0
COc1cccc(N2CCN(C(=O)c3cccc(NC(=O)c4nsc5ccccc45)c3)CC2)c1,-,-,-,0,0
O=C1CC(C(=O)Nc2ccc(F)c(Cl)c2)N=C(N2CCCCC2)N1 (stereo not given),0,30.3,0,0,0
N#C/C(=C/c1ccc(-c2ccccc2)o1)c1nc(-c2cccs2)cs1,0,0,0,0,87
COc1ccc2c(C(=O)c3ccc(C)cc3)n(Cc3ccc(C(N)=O)cc3)[n+]([O-])c2c1,0,60.4,0,0,0
Cc1ccc2[nH]c3c(c2c1)CN(C)CC3,0,31.1,0,0,0
CC(=O)c1ccc(NC(=O)N[C@@H](CC(C)C)C(=O)O)cc1,0,0,0,0,0
c1ccc(N2CCN(CC3CCCCC3)CC2)cc1,0,68,?,0,71
O=C(CCCCn1c(=O)c2ccccc2n(Cc2ccccc2Cl)c1=O)NCCc1ccccc1,-,-,-,0,0
CCN(CC)CCNC(=O)C1c2cc(OC)c(OC)cc2C(=O)N(C)C1c1cccs1 (stereo not given),0,35,0,-,0
COc1ccc(-c2cnc(C)o2)cc1S(=O)(=O)Nc1ccc(C)c(N(C)C)c1,-,-,-,0,0
Cc1ccc(S(=O)(=O)N(C)C)cc1NC(=S)NC(C)CCCC(C)C (stereo not given),0,75,0,0,0
COC(=O)CN1C(c2ccc(Cl)cc2)=Nc2ccc(Cl)cc2C1c1ccccc1 (stereo not given),0,48.9,0,0,0
CCC(C)NCCOc1cc(C)cc(C)c1C (stereo not given),0,50.9,0,0,0
Cc1cccc(OCC(=O)Nc2c(C)ccc3nsnc23)c1C,-,-,-,0,0
COc1ccc(NC(=O)c2cc(S(=O)(=O)N3CCCCCC3)cn2C)c(OC)c1,-,-,-,0,0
